# An excerpt weighted towards active compounds, which were near 12% of everything screened.
# MARV entry inh: blocks Marburg virus binding to or entry into cells; Marburg virus pseudotyped entry inhibition, cell reporter; Potency, µM (titrated, usually from 37.8 µM), for inactives: at the highest dose activity change, negative = inhibition, hits mostly inhibitors; 300,000 compounds, 1.8% hits; AID 540276; calls by dose curve; tested in HEK293 cells; note: potency is the fitted concentration of half-maximal effect; % is set by controls: 0 for no effect and ±100 for the full control effect
# Shiga toxin inh: Shiga toxin inhibition; 290,000 compounds, 9.2% hits; Vero cells, Shiga toxin protein synthesis inhibition reporter; inhibition, % at 38.7 µM; in the data active = inhibition mostly above about 28%, no sharp cut-off; inactive = mostly below about 43%; note: 0% is about no effect
# Cycloheximide cs: counter-screen hit for Shiga toxin inhibitors, cycloheximide. cell reporter, cycloheximide protein synthesis inhibition counterscreen. max response, %. 300,000 compounds, 12% hits; in the data active = max response mostly above about 13%, no sharp cut-off; inactive = mostly below about 14%; note: read at 38.3 µM for the half of the compounds with a filed dose; 0% is about no effect
# LASV entry inh: inhibitors of Lassa virus binding or cell entry; Lassa virus pseudotype entry inhibition, cell reporter; Potency, µM (top dose mostly 37.9 µM), without a hit: top-dose activity change, negative = inhibition, most hits filed as inhibitors; 300,000 compounds, 1.2% hits; AID 540256; calls by dose curve; tested in HEK293 cells; note: potency is the fitted concentration of half-maximal effect; % is set by controls: 0 for no effect and ±100 for the full control effect; nearly all actives have a fitted effect of over 50% in size
# Active calls of the source: *; ? = inconclusive; / = no result shown; [ ] = remark or other dose.
SMILES,MARV entry inh,Shiga toxin inh,Cycloheximide cs,LASV entry inh
O=C(CN(Cc1ccccc1F)C(=O)c1csnn1)NCc1ccc2c(c1)OCO2,-8%[46.1 µM],16,4,2.8µM*
Cc1cc2ncc(-c3ccc(Cl)cc3)c(N)n2n1,/,64*,43*,/
CCn1nc(C)c(NC(=O)Nc2cccc(Cl)c2Cl)c1C,?,-5,-2,14%[46.1 µM]
Cn1cnnc1SCC(=O)NNC(=O)c1ccc([N+](=O)[O-])cc1,1%[46.1 µM],/,/,-9%[46.1 µM]
Cc1ccc(NC(=O)C(=S)NCc2ccco2)cc1,3%,38,38*,5%
COc1cc(/C=N/Nc2cccc(C)c2)ccc1OC(=O)c1cccs1,?,33,18*,6%
CC(=O)OC[C@@H]1O[C@H](C/C=N\OC[C@@H](O)COCc2ccco2)C=C[C@@H]1OC(C)=O,1%[14.2 µM],/,/,/
CC(C)(C)c1csc(NC(=O)c2cccnc2Cl)n1,10%,/,/,7%
O=C(Nc1ccc(Cl)cc1)OCc1ccccn1,-18%,78*,29*,-29%
O=C(Nc1cccc(F)c1)NC1(C(=O)N2CCOCC2)CCCCC1,3%,-11,4,4%
COc1cc(CN(C)CC2CCCN(CCc3cccc(C(F)(F)F)c3)C2)ccc1O (stereo unspecified),?,5,1,?
CCOc1ccc(-c2cc(C(=O)OC)[nH]n2)cc1,?,89*,43*,/
CCn1nnnc1SCC(=O)Nc1ccc2c(c1)OCCO2,-21%[46.1 µM],64*,44*,4%
C=CCNC(=O)c1ccc(-c2nc(-c3ccc(Cl)cc3Cl)cs2)cc1,1%,10,4,1%
CO/N=C/c1cccn1-c1nccc(OC)c1C#N,6%[46.1 µM],-11,1,-10%[46.1 µM]
Cn1nc(C(=O)Nc2cccc(Cl)c2)cc1C(=O)Nc1cccc(Cl)c1,/,12,-3,/
Cc1ccc(C(=O)Nc2nccs2)s1,/,92*,59*,/
COc1ccc(CN(C)C(=O)c2ccccc2Sc2ccccc2C#N)c(OC)c1,?,-20,-3,-25%[46.1 µM]
O=C(C[n+]1ccccc1)N/N=C/c1ccccc1C(F)(F)F,/,-8,-3,/
Cc1ccc(-n2nc(-c3ccc(OC(F)(F)F)cc3)cc2N)cc1C,9%,33,15*,13%
Cc1cc(C(=O)O/N=C(\N)c2ccncc2)ccc1[N+](=O)[O-],/,80*,41*,/
CC(=O)NCC1CCN(C(=O)C2CCC(=O)N(CCc3cccc(F)c3)C2)CC1 (stereo unspecified),0%,-6,-4,16%
CC(C)OC(=O)CSc1nc2ncccc2[nH]1,-18%,-16,-2,?
CCCCN(CC)Cc1ccc(CNS(=O)(=O)c2cc3c(cc2Cl)NC(=O)CO3)o1,/,/,/,3%[46.1 µM]
Cc1ccc(C(O)(c2ccccc2)c2ccccc2C(C)N(C)C)c(C)c1 (stereo unspecified),5.8µM*,-13,-3,8.2µM*
SMILES,MARV entry inh,Shiga toxin inh,Cycloheximide cs,LASV entry inh
CCN(CC)c1ccc(NC(=O)Nc2ccccc2)cc1,?,58*,48*,?
CC(=O)N1CCc2cc(S(=O)(=O)NC(CC(C)C)C(=O)NCCc3ccc(C)cc3)ccc21 (stereo unspecified),-4%[46.1 µM],/,/,-12%[46.1 µM]
CN(c1ccc(C(=O)Nc2ccccc2C(F)(F)F)cc1)S(C)(=O)=O,12%[46.1 µM],41*,20,?
Cc1ccc(NC(=O)Cn2cc3c(n2)CCCCC3)cc1,15%[46.1 µM],/,/,-2%[46.1 µM]
O=C(O)CCc1ccc(-c2ccc(Br)cc2)n1-c1cccc(O)c1,/,87*,32*,/
COc1ccc(Nc2nc(-c3cccc([N+](=O)[O-])c3)nc3ccccc23)cc1,15µM*,12,-4,?
CC(=O)Nc1ccc(SCC(CC(C)C)N2CCN(CCc3ccccc3)CCC2=O)cc1 (stereo unspecified),/,-9,-5,/
CN(C)[C@H]1C(=O)C(C(=O)NCN2CCCC2)=C(O)[C@]2(O)C(=O)C3=C(O)c4c(O)cccc4[C@](C)(O)[C@H]3C[C@H]12,?,/,/,15%
CCN(CC(=O)Nc1ccccc1C(F)(F)F)C(=O)Cc1ccccc1,25%[46.1 µM],30,6,3%[46.1 µM]
CC1CCN(C(=S)NCCc2ccccc2)CC1,-23%,82*,30*,-9%
COc1ccccc1N(C)S(=O)(=O)c1ccc(C(=O)Nc2nc(C)cs2)cc1,16µM*,33,1,?
CCOCC(=O)Nc1ccc(C(=O)Nc2ccccc2Cl)cc1,/,31,26*,/
CNC(=O)c1c(NC(=O)c2ccco2)sc2c1CCC2,/,49,31*,/
NS(=O)(=O)c1ccc(Nc2nc(-c3ccc(O)cc3)cs2)cc1,1%,17,2,-40%[14.3 µM]
CCc1ccc(N2C(=O)NC(=O)/C(=C\C=C\c3ccco3)C2=O)cc1,/,18,22*,/
Nc1nc(-c2ccccc2)cs1,6%,35*,29*,4%
COc1ccccc1NC(=O)Nc1nc(CC(=O)N2CCN(c3ccc(F)cc3)CC2)cs1,11µM*,/,/,?
COc1ccc(OS(=O)(=O)Cc2ccccc2)cc1,?,41*,20*,17%
O=[N+]([O-])c1cccc(-c2nc(-c3ccncc3)no2)c1,?,12,6,0%
CCN(CC)C(=O)Cn1nc(-c2ccccc2O)nc1SCC(=O)Nc1ccc(OC)cc1,?,-10,10,-6%
CCOC(=O)c1c(CNc2ccncc2)n(C)c2cc(Br)c(O)cc12,24%,-7,-1,-4%
COc1ccc(NC(=O)N2CCc3ccccc32)cc1,?,38,29*,?
COC(=O)c1cc2sccc2n1CC(=O)Nc1cc(Cl)ccc1OC,-13%[46.1 µM],/,/,/
CCOC(=O)c1c(C)oc2nc(C)nc(NCCc3ccc(C)cc3)c12,/,/,/,15%[46.1 µM]
Cc1cc(C(=O)N/N=C/c2ccc(Cl)c([N+](=O)[O-])c2)c(C)n1-c1ccc(F)cc1,?,35*,13,13µM*
SMILES,MARV entry inh,Shiga toxin inh,Cycloheximide cs,LASV entry inh
O=C(NCc1ccc2c(c1)OCO2)C1CCCN1C(=O)Nc1ccccc1 (stereo unspecified),17%,-2,-2,1%
COc1cccc2cc(CC(=O)c3ccc(C)cc3C)c(=O)oc12,/,73*,55*,/
Cc1ccccc1C(=O)NC(=S)Nc1cccc(NC(=O)C(C)C)c1,-8%[46.1 µM],42,27*,4%
O=C(Cc1ccc(Br)cc1)Nc1ccc(Cl)cc1,/,24,25*,/
CSc1ccc(N=Nc2c(C)[nH]n(C)c2=O)cc1,?,67*,46*,20%
O=C(Nc1cccnc1)c1sc2cccc(F)c2c1Cl,?,47*,38*,/
O=C(c1ccc(Br)cc1)c1coc2ccc(O)cc12,4%[14.2 µM],/,/,15%
CCc1nc2ccccc2n1CC(=O)NC1CCS(=O)(=O)C1 (stereo unspecified),7%,/,/,-12%
CNCCCOc1cccc(Oc2ccccc2)c1,?,100*,34*,16%
O=C(CN1C(=O)COc2ccc(S(=O)(=O)NC3CCCC3)cc21)NCc1ccc(Cl)cc1,/,/,/,-10%[46.1 µM]
CCOc1ccccc1NC(=O)C(C)n1nnc2sc3c(c2c1=O)CCCC3 (stereo unspecified),11%[46.1 µM],/,/,16%[46.1 µM]
O=c1[nH]c2ccc(NCc3ccc(-c4cccc(Cl)c4)o3)cc2[nH]1,?,/,/,1%[46.1 µM]
Fc1cc(Br)ccc1COc1ccc(-c2nnco2)cc1,/,93*,36*,/

# Source: PubChem BioAssay (National Center for Advancing Translational Sciences (NCATS))
